ChEMBL document CHEMBL3988442, “University of Dundee, Small-Polar-MMV Screening Library” (2021)
For part of these data: Results with a measured potency or affinity are listed apart.

Columns and labels:
Design in all cases: scale not given: direction of the effect not stated beside the values
[1] = target: Protein translocase subunit SecA (Escherichia coli (strain K12)) (UniProt P10408); test: Assay to Identify E. coli SecA ATPase Inhibitors; assay type: functional; conditions: 30 µM
[2] = target: T1, Ubiquitin-activating enzyme e1, putative (Leishmania donovani (strain BPK282A1)) (UniProt E9BSI1); test: Leishmania donovani Ubiquitin Activating Enzyme (LdE1); assay type: functional; conditions: 30 µM
T1 sequence (whole entry): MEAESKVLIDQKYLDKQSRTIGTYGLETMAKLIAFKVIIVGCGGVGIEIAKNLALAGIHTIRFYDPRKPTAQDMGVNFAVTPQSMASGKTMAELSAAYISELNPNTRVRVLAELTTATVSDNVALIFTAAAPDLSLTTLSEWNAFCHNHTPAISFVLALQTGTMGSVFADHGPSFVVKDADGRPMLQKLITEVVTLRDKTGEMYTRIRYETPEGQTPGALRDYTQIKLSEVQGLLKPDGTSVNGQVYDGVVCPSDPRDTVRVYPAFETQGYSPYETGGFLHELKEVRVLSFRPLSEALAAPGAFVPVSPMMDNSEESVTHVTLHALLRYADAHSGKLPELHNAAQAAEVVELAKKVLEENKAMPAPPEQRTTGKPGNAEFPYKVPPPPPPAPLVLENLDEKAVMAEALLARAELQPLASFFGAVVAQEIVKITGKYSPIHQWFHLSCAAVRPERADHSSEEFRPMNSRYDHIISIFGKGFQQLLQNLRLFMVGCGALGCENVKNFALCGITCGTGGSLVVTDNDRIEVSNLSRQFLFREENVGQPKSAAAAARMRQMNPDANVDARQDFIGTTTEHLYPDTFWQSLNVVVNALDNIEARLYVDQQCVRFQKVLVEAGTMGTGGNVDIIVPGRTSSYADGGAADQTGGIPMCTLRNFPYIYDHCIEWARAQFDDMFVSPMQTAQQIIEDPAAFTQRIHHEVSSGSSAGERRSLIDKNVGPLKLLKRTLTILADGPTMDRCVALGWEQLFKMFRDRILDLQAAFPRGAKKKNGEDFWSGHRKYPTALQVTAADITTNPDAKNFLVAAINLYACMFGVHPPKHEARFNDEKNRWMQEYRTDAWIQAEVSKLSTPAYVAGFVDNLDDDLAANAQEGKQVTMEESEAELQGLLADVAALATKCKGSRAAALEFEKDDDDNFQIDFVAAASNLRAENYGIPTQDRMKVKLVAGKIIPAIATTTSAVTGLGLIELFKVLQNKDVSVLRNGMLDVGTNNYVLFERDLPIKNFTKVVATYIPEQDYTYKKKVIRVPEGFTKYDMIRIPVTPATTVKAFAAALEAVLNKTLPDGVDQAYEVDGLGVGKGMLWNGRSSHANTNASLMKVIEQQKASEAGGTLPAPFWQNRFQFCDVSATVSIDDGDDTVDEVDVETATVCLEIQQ

[3] = target: Sialic acid-binding Ig-like lectin 9 (Homo sapiens) (UniProt Q9Y336); test: Hs-Siglec9 ALPHAscreen SOP 20170721; conditions: 10 µM
Sequence of Sialic acid-binding Ig-like lectin 9 (Homo sapiens) (Q9Y336 whole entry): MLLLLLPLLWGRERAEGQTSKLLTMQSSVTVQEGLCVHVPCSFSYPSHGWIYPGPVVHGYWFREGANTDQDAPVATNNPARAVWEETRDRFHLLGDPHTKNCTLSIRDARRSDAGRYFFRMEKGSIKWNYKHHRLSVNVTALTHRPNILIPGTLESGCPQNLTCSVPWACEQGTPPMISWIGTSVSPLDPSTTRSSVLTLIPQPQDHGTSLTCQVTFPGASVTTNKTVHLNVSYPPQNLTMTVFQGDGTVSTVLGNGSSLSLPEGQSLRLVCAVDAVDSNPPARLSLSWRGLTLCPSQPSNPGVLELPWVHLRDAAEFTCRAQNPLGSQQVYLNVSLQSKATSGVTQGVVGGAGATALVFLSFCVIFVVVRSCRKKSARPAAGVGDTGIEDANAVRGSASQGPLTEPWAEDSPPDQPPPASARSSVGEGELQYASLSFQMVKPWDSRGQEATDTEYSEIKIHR

Trypanosoma cruzi = test: Trypanosoma cruzi phosphomannomutase and mannose-1-phosphate guanylyltransferase assay; assay type: functional; conditions: 10 µM
[4] = target: T2, Arginase-2, mitochondrial (Homo sapiens) (UniProt P78540); test: in vitro enzyme assay to detect the production of urea directly proportional to the activity of Arginase II; assay type: functional; conditions: 33.3 µM; also: in the data most compounds retested in dose-response had high values
T2 sequence (whole entry): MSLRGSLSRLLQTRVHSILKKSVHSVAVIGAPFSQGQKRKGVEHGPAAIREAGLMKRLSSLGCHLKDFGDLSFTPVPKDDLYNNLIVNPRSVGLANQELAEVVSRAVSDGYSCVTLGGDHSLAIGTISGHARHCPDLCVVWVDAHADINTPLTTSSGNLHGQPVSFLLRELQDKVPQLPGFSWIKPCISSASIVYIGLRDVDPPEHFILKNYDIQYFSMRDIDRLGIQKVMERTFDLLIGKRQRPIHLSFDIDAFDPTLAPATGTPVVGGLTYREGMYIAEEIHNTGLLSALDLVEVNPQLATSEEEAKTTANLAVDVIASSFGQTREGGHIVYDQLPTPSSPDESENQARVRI

[5] = target: T3, Proteasome subunit beta (Trypanosoma cruzi) (UniProt O96673); test: Trypanosoma cruzi proteasome chymotrypsin-like activity (TcProtChymo) assay.; also: in the data most compounds retested in dose-response had high values; assay type: functional; conditions: 9.37 µM
T3 sequence (whole entry): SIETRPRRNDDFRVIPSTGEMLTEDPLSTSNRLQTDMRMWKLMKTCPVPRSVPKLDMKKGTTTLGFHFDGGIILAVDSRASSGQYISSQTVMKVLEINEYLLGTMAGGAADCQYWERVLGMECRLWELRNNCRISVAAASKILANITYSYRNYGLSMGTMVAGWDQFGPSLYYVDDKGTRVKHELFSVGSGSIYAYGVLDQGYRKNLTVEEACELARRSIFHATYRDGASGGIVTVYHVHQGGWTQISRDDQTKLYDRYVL

Homo sapiens = species on record: Homo sapiens; test: To identify inhibition of the IFN signalling (Jak-Stat) pathway via expression of an eGFP reporter gene under the control of an IFN-stimulated response element (ISRE) containing MxA promoter.; assay type: functional; conditions: 30 µM
[6] = target: T4, Tyrosyl-tRNA synthetase, putative (Trypanosoma cruzi (strain CL Brener)) (UniProt Q4DSP6); test: Trypanosoma cruzi tyrosyl tRNA synthetase (TcYRS) _High Tyrosine SOP; assay type: functional; conditions: 30 µM; also: in the data most compounds retested in dose-response had high values
T4 sequence (whole entry): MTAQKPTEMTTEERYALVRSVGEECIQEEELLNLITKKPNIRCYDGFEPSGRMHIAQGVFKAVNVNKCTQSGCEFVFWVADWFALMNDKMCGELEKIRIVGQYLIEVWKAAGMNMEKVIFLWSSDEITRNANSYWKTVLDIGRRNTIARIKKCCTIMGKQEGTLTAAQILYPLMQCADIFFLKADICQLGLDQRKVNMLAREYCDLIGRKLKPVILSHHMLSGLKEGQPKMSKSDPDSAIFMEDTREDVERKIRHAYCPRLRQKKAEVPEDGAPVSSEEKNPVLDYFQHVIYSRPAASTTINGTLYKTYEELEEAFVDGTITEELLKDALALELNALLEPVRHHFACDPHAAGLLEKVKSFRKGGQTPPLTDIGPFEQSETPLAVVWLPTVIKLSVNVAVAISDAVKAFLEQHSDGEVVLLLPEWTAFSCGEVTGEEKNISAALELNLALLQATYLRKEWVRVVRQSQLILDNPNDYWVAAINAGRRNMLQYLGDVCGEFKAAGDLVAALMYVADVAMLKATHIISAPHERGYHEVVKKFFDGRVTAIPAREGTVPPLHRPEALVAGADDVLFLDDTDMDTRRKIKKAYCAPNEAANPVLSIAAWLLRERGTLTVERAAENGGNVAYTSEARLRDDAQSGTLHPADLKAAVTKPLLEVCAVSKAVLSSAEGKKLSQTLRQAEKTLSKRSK

[7] = target: T4, Tyrosyl-tRNA synthetase, putative (Trypanosoma cruzi (strain CL Brener)); test: Trypanosoma cruzi tyrosyl tRNA synthetase (TcYRS) SOP; assay type: functional; conditions: 30 µM
[8] = target: Chromo domain-containing protein 1 (Saccharomyces cerevisiae (strain ATCC 204508 / S288c) (Baker's yeast)) (UniProt P32657); test: ScCHD-1 Enzyme Inhibition Assay; assay type: functional; conditions: 30 µM; also: in the data most compounds retested in dose-response had high values
Sequence of Chromo domain-containing protein 1 (Saccharomyces cerevisiae (strain ATCC 204508 / S288c) (Baker's yeast)) (P32657 whole entry, the tested form may be a part): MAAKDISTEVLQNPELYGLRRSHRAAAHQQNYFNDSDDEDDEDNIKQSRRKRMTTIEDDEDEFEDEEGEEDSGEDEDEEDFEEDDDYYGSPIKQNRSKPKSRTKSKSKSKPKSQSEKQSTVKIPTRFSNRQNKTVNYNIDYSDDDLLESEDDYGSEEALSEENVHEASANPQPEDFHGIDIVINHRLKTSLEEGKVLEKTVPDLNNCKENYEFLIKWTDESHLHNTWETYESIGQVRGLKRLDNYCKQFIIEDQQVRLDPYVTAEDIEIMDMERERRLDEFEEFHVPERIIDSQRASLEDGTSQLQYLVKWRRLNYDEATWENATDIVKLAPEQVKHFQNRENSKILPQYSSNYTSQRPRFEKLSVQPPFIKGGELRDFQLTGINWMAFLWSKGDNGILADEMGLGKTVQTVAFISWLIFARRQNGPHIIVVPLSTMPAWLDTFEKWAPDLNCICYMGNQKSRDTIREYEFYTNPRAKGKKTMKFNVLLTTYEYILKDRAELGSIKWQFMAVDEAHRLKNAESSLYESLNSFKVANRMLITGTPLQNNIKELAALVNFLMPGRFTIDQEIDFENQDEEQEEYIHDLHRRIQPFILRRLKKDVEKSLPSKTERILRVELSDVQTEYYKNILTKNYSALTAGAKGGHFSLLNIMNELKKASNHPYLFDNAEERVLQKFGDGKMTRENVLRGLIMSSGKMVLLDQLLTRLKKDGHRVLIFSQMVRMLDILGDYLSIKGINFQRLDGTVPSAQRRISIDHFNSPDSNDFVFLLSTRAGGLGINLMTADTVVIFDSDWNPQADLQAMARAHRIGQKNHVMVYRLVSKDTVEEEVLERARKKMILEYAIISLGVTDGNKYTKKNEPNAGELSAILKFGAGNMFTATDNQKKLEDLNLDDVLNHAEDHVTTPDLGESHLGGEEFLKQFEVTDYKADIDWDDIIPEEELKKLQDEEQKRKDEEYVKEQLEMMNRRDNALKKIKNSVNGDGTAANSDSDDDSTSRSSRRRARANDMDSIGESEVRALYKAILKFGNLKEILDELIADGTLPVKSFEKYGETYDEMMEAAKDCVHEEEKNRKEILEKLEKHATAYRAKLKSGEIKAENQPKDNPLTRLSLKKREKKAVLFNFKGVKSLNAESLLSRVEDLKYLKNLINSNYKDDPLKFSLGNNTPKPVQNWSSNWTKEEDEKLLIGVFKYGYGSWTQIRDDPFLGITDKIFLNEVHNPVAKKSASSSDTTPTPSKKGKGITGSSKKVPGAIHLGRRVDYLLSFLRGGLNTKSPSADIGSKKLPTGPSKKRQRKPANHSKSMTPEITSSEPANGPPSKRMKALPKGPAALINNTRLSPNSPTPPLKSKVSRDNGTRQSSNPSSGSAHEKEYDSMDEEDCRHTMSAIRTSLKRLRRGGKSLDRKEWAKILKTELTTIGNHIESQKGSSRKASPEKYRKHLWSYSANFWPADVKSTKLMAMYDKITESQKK

Sequence of Protein translocase subunit SecA (Escherichia coli (strain K12)) (P10408 whole entry): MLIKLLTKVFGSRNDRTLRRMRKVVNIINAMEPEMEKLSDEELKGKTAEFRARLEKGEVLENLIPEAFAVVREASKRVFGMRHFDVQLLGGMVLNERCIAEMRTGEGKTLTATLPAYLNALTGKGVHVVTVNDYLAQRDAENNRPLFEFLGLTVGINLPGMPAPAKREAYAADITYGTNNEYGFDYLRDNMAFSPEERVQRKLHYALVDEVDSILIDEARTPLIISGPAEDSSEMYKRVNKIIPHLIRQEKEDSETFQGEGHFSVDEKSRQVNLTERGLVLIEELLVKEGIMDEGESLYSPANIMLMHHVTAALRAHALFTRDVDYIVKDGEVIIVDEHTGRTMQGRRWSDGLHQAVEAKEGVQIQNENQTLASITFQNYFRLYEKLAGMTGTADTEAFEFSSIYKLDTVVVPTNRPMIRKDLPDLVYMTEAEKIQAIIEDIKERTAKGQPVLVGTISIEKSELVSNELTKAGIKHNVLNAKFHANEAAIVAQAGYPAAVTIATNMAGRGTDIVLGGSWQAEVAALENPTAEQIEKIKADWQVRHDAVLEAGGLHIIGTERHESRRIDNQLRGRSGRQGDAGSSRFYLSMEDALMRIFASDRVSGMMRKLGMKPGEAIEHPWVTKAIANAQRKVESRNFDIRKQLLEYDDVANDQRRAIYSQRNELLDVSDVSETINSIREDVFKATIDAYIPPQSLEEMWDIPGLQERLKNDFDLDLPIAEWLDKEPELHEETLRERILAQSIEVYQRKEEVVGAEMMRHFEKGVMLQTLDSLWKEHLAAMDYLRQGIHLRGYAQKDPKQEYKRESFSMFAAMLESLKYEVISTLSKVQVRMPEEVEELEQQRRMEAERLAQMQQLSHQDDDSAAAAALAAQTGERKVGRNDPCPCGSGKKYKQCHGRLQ

Row | Structure (SMILES) | Percent Effect [1] [%] | Percent Effect [2] [%] | Percent Effect [3] [%] | Percent Effect (Trypanosoma cruzi) [%] | Percent Effect [4] [%] | Percent Effect [5] [%] | Percent Effect (Homo sapiens) [%] | Percent Effect [6] [%] | Percent Effect [7] [%] | Percent Effect [8] [%]
1 | Cc1ccc(C(=O)N2C[C@@H](OCC3CCOCC3)[C@H]3OCCC[C@H]32)o1 | -3.48 | 14.3 | 0.662 | 4.58 | 10.9 | 9.44 | 6.42 | 4.74 | 15.4 | 18.8
2 | Cc1ccc(CCN2CCC(N(C)Cc3noc(C4CC4)n3)C2)cc1 (stereo not given) | -0.729 | 10.3 | -7.58 | 0.0939 | 3.69 | 11.7 | -3.17 | 5.26 | 8.43 | -4.27
3 | CCO[C@H]1CO[C@@]2(CCCN(S(=O)(=O)c3ccccc3)C2)C1 | -1.1 | 24.7 | -3.22 | -3.02 | 11.3 | 17.7 | 10.2 | 2.63 | 0 | 6.62
4 | CCn1ncc(NC(=O)c2cc(C3CC3)nc3c2c(C)nn3C)c1C | -5.7 | 20 | -4.48 | 3.75 | -2.21 | 22 | 14.6 | 2.12 | 15 | -28.1
5 | Fc1ccc(CN2CCCC2c2cncc(-n3ccnc3)n2)cc1 (stereo not given) | -2.01 | 9.33 | -0.339 | -0.986 | 0.885 | -1.97 | 3.29 | 4.23 | 12.5 | -24.9
6 | CC(Cn1cccn1)NC(=O)N1CCN(Cc2cccnc2)CC1 (stereo not given) | -6.34 | 7.79 | 1.46 | 1.87 | -1.02 | 11.2 | -5.12 | 5.88 | 23.5 | -16.2
7 | Cc1ccccc1CC(=O)N(C)C1CCN(c2ccccn2)CC1 | -6.18 | 10.7 | 3.6 | 5.22 | -1.33 | 15 | 6.38 | 5.79 | 12.8 | -17.5
8 | Cc1cc(-c2nn(C)c(Cl)c2CN2CCOCC2CC(=O)O)no1 (stereo not given) | -6.59 | 10.8 | 10.3 | 5.92 | 15.7 | 12.2 | 22.2 | 7.98 | 12.2 | -0.504
9 | Cn1ccc(C(=O)NCc2ccc(N3CCCC3)nc2)cc1=O | -3.18 | 8 | 10.6 | 1 | 0 | 5.85 | 21.7 | 3.68 | 5.13 | -7.64
10 | O=C(c1cc(C2CC2)on1)N1CCCC(n2cncn2)C1 (stereo not given) | -3.26 | 15.4 | -20 | 9.48 | -0.82 | 20.7 | 15.6 | 4.31 | 22.9 | 30.2
11 | Cc1cccc(CN2C[C@@H]3CN(C(=O)[C@H]4CCCO4)C[C@@H]3C2=O)c1 | -6.54 | 24.7 | 2.65 | 3 | -2.28 | 16.4 | 5.56 | 9.66 | 20 | -6.96
12 | CN1CC(=O)N(c2ccsc2)CC12CCN(C(=O)c1ccccc1)C2 (stereo not given) | -4.65 | 11.7 | -6.87 | -3.99 | 3.64 | 12.6 | -10.9 | 5.79 | 7.69 | 1.01
13 | CCOc1ccc(Cl)c(C(=O)N(C)C)n1 | -2.43 | 15.4 | -11.2 | -3.66 | 2.05 | 14.2 | 30.8 | 4.31 | 13.2 | -2.78
14 | O=C(CSc1ccccn1)N1C[C@H]2CC[C@@H]1CN(Cc1cscn1)C2 | -11.4 | 0 | 4.87 | -3.78 | -0.35 | 13.9 | 11.3 | -3.72 | -4.88 | -3.86
15 | Cc1ccc(CN2CCCn3c(nc(Cn4cncn4)cc3=O)C2)s1 | -8.68 | 11.7 | -3.78 | 2.43 | -1.22 | 7.5 | -3.95 | 4.74 | 12.8 | -1.68
16 | COc1ccccc1CC(=O)N1CC[C@@]2(CCCO2)[C@@H](OC)C1 | -3.82 | 4 | -4.43 | -3.35 | -9.29 | 6.4 | 14.4 | -1.06 | 5 | -24.2
17 | COCCN1C(=O)CCC12CCN(C(=O)NC(C)C)CC2 | -5.46 | 3.9 | -2.04 | -0.938 | -0.457 | -2.66 | 19.9 | 1.93 | -10 | -3.15
18 | COC(=O)CC(c1cnn(C)c1)c1oc(C)cc(=O)c1O (stereo not given) | -7.67 | 0 | 0.282 | -5.33 | -3.85 | 6.85 | 8.46 | 0.532 | 0 | -1.21
19 | Cc1[nH]c(=O)c(C#N)cc1C(=O)N1C[C@@H](CN2CCCC2)C[C@H](CO)C1 | -6.79 | -8.11 | -1.68 | -2.81 | 3.85 | -5.82 | 21.2 | -0.532 | -2.44 | 2.93
20 | c1cnn(CC2CN(Cc3noc(C4CC4)n3)CCO2)c1 (stereo not given) | -9.46 | 16 | 4.59 | 1.81 | -3.1 | 10.8 | 7.98 | 3.68 | 7.69 | -6.72
21 | O=C(Nc1ccccc1)N1CCn2nnc(COc3cccnc3)c2C1 | -6.28 | 6.49 | -0.598 | -0.487 | 4.86 | 5.56 | -5.86 | 8.95 | 15.4 | 5.54
